# From PubChem BioAssay AID504340 (NMMLSC, 2011)
# A number with no mark means an inactive call. The source made the active and inactive calls.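 How the source made its calls: active means GFP response above 150% of the DMSO control; inconclusive means Under 70 cell events counted for a yeast strain; inactive means the rest.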
# Test: yeast TOR pathway CIT2-GFP reporter retest – flow cytometry, third cherry pick, single plex, confirmation (AID 504340);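 further: median GFP fluorescence over all cells with no mother versus daughter split; sample signal as a ratio to the plate DMSO mean so 100% equals DMSO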
# Details: S. cerevisiae CIT2-GFP strain, 3 h, at 10 µM, stronger effect = higher value
row,SMILES,GFP response vs DMSO
1,Nn1cnc2c(c1=O)C1(CCCCC1)Cc1ccccc1-2,129%
2,C/C(=C\C(=O)c1ccccc1)Nc1ccc(O)cc1,103%
3,CCN(CC)c1ncnc2ccc(Br)cc12,97.7%
4,COCCCNc1nc(N)c([N+](=O)[O-])c(Nc2ccccc2OC)n1,107%
5,COc1ccc(Nc2nc(NN)nc(C)c2[N+](=O)[O-])cc1,94.5%
6,COc1ccc(NC(=O)O/N=C2/CCCc3ccc(OC)cc32)cc1,104%
7,COc1cc(OC)cc(C(=O)Nc2ccc(-c3nc4ccccc4o3)cc2)c1,112%
8,Cc1nc(Nc2ccc(Br)cc2Br)c([N+](=O)[O-])c(=O)[nH]1,103%
9,Cc1ccc2c(C)ccc(O)c2n1,106%
10,O=C(Nc1ccccc1)O/N=C1\CCCCC1c1ccc([N+](=O)[O-])cc1[N+](=O)[O-] (centres undefined),101%
11,Cc1ccc2c(Cl)cc(Cl)c(O)c2n1,138%
12,COc1ccccc1-c1cc(C(F)(F)F)nc(S(=O)(=O)CCCC(=O)O)n1,111%
13,COc1ccc(OC)c2c(=O)cc(C(=O)O)[nH]c12,111%
14,Cn1c(NCCO)nc2c(c1=O)C1(CCCCC1)Cc1ccccc1-2,116%
15,Nc1nc(NCCOCCO)nc(Nc2cccc(F)c2)c1[N+](=O)[O-],96.1%
16,O=C(O)c1ccc2cccc(O)c2n1,109%
17,O=C(/C=C/Nc1cccc(O)c1)c1ccccc1,111%
18,COc1ccccc1Nc1nc(NCC(C)C)nc(N)c1[N+](=O)[O-],114%
19,C=CCNc1nc(N)c([N+](=O)[O-])c(Nc2ccccc2OC)n1,127%
20,Cn1c(=O)c2c(n3cnnc13)-c1ccccc1CC21CCCC1,106%

row,SMILES,GFP response vs DMSO
1,Oc1ccc(Cl)c2cccnc12,103%
2,Cc1ccc(C(=O)/C=C/Nc2cccc(O)c2)cc1,109%
3,O=C(Nc1cccc2ccccc12)ON=C1CCCCC1,106%
4,Oc1c(Br)cc(Br)c2cccnc12,189% (active)
5,COCCCNc1nc(N)c([N+](=O)[O-])c(Nc2cc(OC)ccc2OC)n1,106%
6,Cc1ccc2c(Cl)cc(Cl)c(OCC(=O)O)c2n1,109%
7,O=C(Nc1cccc(Cl)c1)ON=C1c2ccccc2-c2ccccc21,101%
8,Cn1c(NCCCO)nc2c(c1=O)C1(CCCCC1)Cc1ccccc1-2,117%
9,Nc1c(O)ccc2c1C(=O)c1ccccc1C2=O,99.3%
10,C/C(=C\C(=O)c1ccc(C)cc1)Nc1cccc(O)c1,103%
11,NC(=O)COc1cccc2cccnc12,104%
12,C/C(=N\NC(=O)c1cccc2ccccc12)c1cccnc1,91.2%
13,CC(=O)NCCOc1cccc2cccnc12,104%
14,N#Cc1c(N)nc(N)nc1Nc1ccc(Br)cc1,99.3%
15,CNc1nc(C)c([N+](=O)[O-])c(Nc2ccc(OC)cc2)n1,97.7%
16,C[n+]1cccc2cccc([O-])c21,103%
17,CCCC(=O)Nn1cnc2c(c1=O)C1(CCCC1)Cc1ccccc1-2,94.5%
18,Cc1nc(Nc2ccc(Cl)cc2)c(C#N)c(=O)[nH]1,107%
19,COc1cccc2c(Cl)c(CCCl)c(C)nc12,111%
